The source of these data is PubChem BioAssay (Tox21).

Unmarked numbers belong to inactive results. Inconclusive results are not listed. Activity calls are given as the source filed them. Unless noted, calls follow the shape of the dose curve; as a rule, active = well fitted curve in the direction sought with a large enough effect in the repeat runs; inconclusive = weak or mixed curves; inactive = no such curve, though single readings can be large; an effect the other way counts as inactive or inconclusive.

Assay [1] has as its target Estrogen receptor (Homo sapiens) (UniProt P03372). The assay can be described thus: qHTS assay to identify small molecule agonists of the estrogen receptor alpha (ER-alpha) signaling pathway in the presence of an antagonist (AID 1259383; calls by dose curve; also: nearly all actives have a fitted effect of over 15% in size; also: potency is read from the fitted curve at half-maximal effect). The essentials:
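Luminescent ERE-luciferase reporter, VM7Luc4E2 cells (endogenous ER-alpha); 10.0nM ICI-182,780 final; 15-point compound titration; 22hr at 37C; ONE-Glo, 30min RT.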
(Quantitative high-throughput screening tests each substance at several concentrations.)

The nature of assay [2]: qHTS assay to identify small molecule agonists or antagonists of the thyroid stimulating hormone receptor (TSHR) signaling pathway - wild type cell line counter screen (AID 1259384; calls by dose curve; also: % is scaled to controls: 0 for no effect and ±100 for the full control effect). In short, it runs like this:
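Wild-type Hek293 cells, 800/well, 18 h at 37C, then compound with Ro20-1724 for 30 min RT. cAMP by HTRF (cAMP-d2/anti-cAMP cryptate), 1 h RT, fluorescence read. 15 concentrations, triplicates.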

Assay [3] can be described thus: qHTS assay to identify small molecule agonists of the estrogen receptor alpha (ER-alpha) signaling pathway in the presence of an antagonist - cell viability counter screen (AID 1259386).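 Also: cells exposed to compounds for 22 h at 37 °C before the viability read; nearly all actives have a fitted effect of over 30% in size.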 Also: potency is read from the fitted curve at half-maximal effect. In short, it runs like this:
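Using estrogen-depleted VM7Luc4E2 cells, the 15-concentration compound series was applied together with 10.0nM ICI-182,780 and incubated 22hr at 37C/5% CO2. Cell viability was then scored by CellTiter-Fluor.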

Assay [4] concerns the target Progesterone receptor (Homo sapiens) (UniProt P06401). Put plainly: qHTS assay to identify small molecule antagonists of the progesterone receptor (PR) signaling pathway (AID 1346795; active = well fitted inhibition curve with a large enough effect in the signal ratio in the repeat runs, not every such curve was filed as active; the % refers to the signal ratio; also: potency is read from the fitted curve at half-maximal effect). In short, it runs like this: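 Antagonist mode with agonist R5020 at 1 nM final and 16 hr incubation at 37C. Reporter was beta-lactamase driven by UAS in HEK293T (PR-UAS-bla), 2% charcoal-stripped serum; signal from LiveBLAzer FRET substrate, 2 hr at room temperature.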

The nature of assay [5]: qHTS assay to identify small molecule antagonists of the progesterone receptor (PR) signaling pathway - cell viability counter screen (AID 1346798). Also: nearly all actives have a fitted effect of over 50% in size. Also: potency is read from the fitted curve at half-maximal effect. The essentials:
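Cytotoxicity read as CellTiter-Glo luminescence (30 min, room temperature) in the same wells as the beta-lactamase readout. HEK293T PR-UAS-bla cells in charcoal-stripped 2% FBS received compound and R5020, then 16 h at 37C, 5% CO2.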

The nature of assay [6]: qHTS assay to identify small molecule agonists of the progesterone receptor (PR) signaling pathway - cell viability counter screen (AID 1346799; calls by dose curve; also: nearly all actives have a fitted effect of over 45% in size; also: potency is read from the fitted curve at half-maximal effect). The essentials:
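Cytotoxicity measured by CellTiter-Glo luminescence (30 min, RT) in the same wells as the PR beta-lactamase agonist read. Those HEK293T cells had 16 h compound treatment at 37 C in 2% charcoal-stripped FBS medium.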

Assay [7] can be described thus: qHTS assay to identify small molecule antagonists of the TGF-beta/Smad signaling pathway - cell viability counter screen (AID 1346824). Also: nearly all actives have a fitted effect of over 50% in size. Also: potency is read from the fitted curve at half-maximal effect. In short, it runs like this: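 SBE-bla HEK 293T cells, incubated overnight, then compound plus 0.25 ng/mL TGF-beta1 (stock added) for 5 hr at 37 C. Viability was read in the same wells by CellTiter-Glo luminescence after 30 min at room temperature.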

A short description of assay [8]: qHTS assay to identify small molecule agonists of the TGF-beta/Smad signaling pathway - cell viability counter screen (AID 1346829). Also: nearly all actives have a fitted effect of over 45% in size. Also: potency is read from the fitted curve at half-maximal effect. The essentials:
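Luminescence from CellTiter-Glo, read after a 30 min room-temperature incubation, gives cell viability of SBE-bla HEK 293T cells treated 5 hr with compounds at 37 C.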

Assay [9] can be described thus: qHTS assay to identify small molecule agonists of the TGF-beta/Smad signaling pathway (AID 1346859; active = well fitted activation curve with a large enough effect in the signal ratio in the repeat runs, not every such curve was filed as active; the % refers to the signal ratio; also: series mostly up to about 77 µM; % is scaled to controls: 0 for no effect and ±100 for the full control effect). The essentials:
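Fluorescence (ex 405 nm; em 460 and 530 nm) was read 2 h after LiveBLAzer FRET substrate at RT. The preceding compound treatment of overnight-plated SBE-bla HEK293T cells lasted 5 h at 37 C.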

Assay [10] can be described thus: Caspase-3/7 induction in HepG2 cells by small molecules, qHTS assay (AID 1346978). Also: nearly all actives have a fitted effect of over 15% in size. Also: potency is read from the fitted curve at half-maximal effect. In short, it runs like this:
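Wild-type HepG2 cells, 2,000/well, settled 5 hr at 37 C and 5% CO2, then compound-treated for 17 hr; caspase-3/7 activity read by luminescent Caspase-Glo 3/7 after 30 min at room temperature.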

Assay [11] in a line: Caspase-3/7 induction in CHO-K1 cells by small molecules, qHTS cell viability counter screen (AID 1346979). Also: nearly all actives have a fitted effect of over 35% in size. Also: potency is read from the fitted curve at half-maximal effect. In short, it runs like this: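 Cytotoxicity counter screen: CellTiter-Fluor added to compound-treated wild-type CHO-K1 cells at 16 h (37C, 5% CO2), fluorescence measured 1 h later; same wells as caspase-3/7 measurement.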
Assay [12] can be described thus: Caspase-3/7 induction in CHO-K1 cells by small molecules, qHTS assay (AID 1346980). Also: nearly all actives have a fitted effect of over 15% in size. Also: potency is read from the fitted curve at half-maximal effect. In short, it runs like this:
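Wild-type CHO-K1 cells exposed to compounds for 17hr at 37 C, 5% CO2. Caspase-3/7 activity then measured by Caspase-Glo 3/7 luminescence after 30min at room temperature.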

Assay [13] has as its target Nuclear receptor subfamily 1 group I member 2 (Homo sapiens) (UniProt O75469). Put plainly: Human pregnane X receptor (PXR) small molecule agonists, qHTS assay (AID 1346982). Also: nearly all actives have a fitted effect of over 35% in size. Also: potency is read from the fitted curve at half-maximal effect. The essentials:
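Tox21 qHTS; PXR-Luc HepG2; compounds pinned from DMSO; 24 hr, 37 C; ONE-Glo luciferase detection, 30 min room temperature.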

The target of assay [14] is Thyrotropin-releasing hormone receptor (Homo sapiens) (UniProt P34981). The assay can be described thus: qHTS assay to identify small molecule antagonists of the thyrotropin-releasing hormone receptor (TRHR) signaling pathway (AID 1346877; active = well fitted inhibition curve with a large enough effect in the repeat runs, not every such curve was filed as active; also: series mostly up to about 51 µM; % is scaled to controls: 0 for no effect and ±100 for the full control effect). The essentials: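 Calcium signal in dye-loaded TRHR/HEK293 cells; compounds added 5 min before TRH (1 nM final); fluorescence monitored 3 min at 1 s steps.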

A short description of assay [15]: Human pregnane X receptor (PXR) small molecule agonists, qHTS cell viability counter screen (AID 1346977). Also: nearly all actives have a fitted effect of over 50% in size. Also: potency is read from the fitted curve at half-maximal effect. In short, it runs like this:
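Same-well viability read: CellTiter-Fluor added after 23 hr compound exposure, fluorescence measured 1 hr later. Cells were PXR-Luc HepG2 seeded at 2,000/well in 5% charcoal-stripped FBS medium, rested 5 hr before dosing at 37 C.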

The target in assay [16] is Progesterone receptor (Homo sapiens) (UniProt P06401). Put plainly: qHTS assay to identify small molecule agonists of the progesterone receptor (PR) signaling pathway (AID 1346784; calls by dose curve; also: % is scaled to controls: 0 for no effect and ±100 for the full control effect; nearly all actives have a fitted effect of over 30% in size). The essentials: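 Agonist qHTS: compounds pinned onto 3,000 PR-UAS-bla HEK 293T cells per well in charcoal-stripped serum medium, 16hr at 37C, then beta-lactamase activity measured by LiveBLAzer FRET fluorescence after 2 hours at room temperature.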

Assay [17] in a line: Caspase-3/7 induction in HepG2 cells by small molecules, qHTS cell viability counter screen (AID 1346981). Also: series mostly up to about 92 µM; % is scaled to controls: 0 for no effect and ±100 for the full control effect; nearly all actives have a fitted effect of over 30% in size. In short, it runs like this:
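After a 5-hr attachment period at 37 C and 5% CO2, wild-type HepG2 cells received compounds in DMSO. Sixteen hours later CellTiter-Fluor was dispensed and the fluorescent signal quantified after a further hour.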

In assay [18] the target is Thyrotropin receptor (Homo sapiens) (UniProt P16473). Put plainly: qHTS assay to identify small molecule antagonists of the thyroid stimulating hormone receptor (TSHR) signaling pathway (AID 1259385; calls by dose curve; also: % is scaled to controls: 0 for no effect and ±100 for the full control effect; nearly all actives have a fitted effect of over 20% in size). In short, it runs like this: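 TSHR-HEK293 cells (800/well) plated 18 h, then compounds with Ro20-1724 and TSH at 1.5 ng/mL final, 30 min at room temperature. cAMP quantified by HTRF (cAMP-d2/anti-cAMP-cryptate, 1 h); 15 concentrations in triplicate.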

The target of assay [19] is Thyrotropin-releasing hormone receptor (Homo sapiens) (UniProt P34981). Put plainly: qHTS assay to identify small molecule agonists of the thyrotropin-releasing hormone receptor (TRHR) signaling pathway (AID 1346891; calls by dose curve; also: series mostly up to about 58 µM; % is scaled to controls: 0 for no effect and ±100 for the full control effect). In short, it runs like this:
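Agonist-mode intracellular calcium readout: kinetic fluorescence over 3 min at 1 s intervals after compound addition to TRHR-HEK293 cells (18 h seeded, 2 h dye-loaded at 37 C). Fifteen concentrations, triplicates.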

Sequence of Progesterone receptor (Homo sapiens) (P06401 whole entry, looked up): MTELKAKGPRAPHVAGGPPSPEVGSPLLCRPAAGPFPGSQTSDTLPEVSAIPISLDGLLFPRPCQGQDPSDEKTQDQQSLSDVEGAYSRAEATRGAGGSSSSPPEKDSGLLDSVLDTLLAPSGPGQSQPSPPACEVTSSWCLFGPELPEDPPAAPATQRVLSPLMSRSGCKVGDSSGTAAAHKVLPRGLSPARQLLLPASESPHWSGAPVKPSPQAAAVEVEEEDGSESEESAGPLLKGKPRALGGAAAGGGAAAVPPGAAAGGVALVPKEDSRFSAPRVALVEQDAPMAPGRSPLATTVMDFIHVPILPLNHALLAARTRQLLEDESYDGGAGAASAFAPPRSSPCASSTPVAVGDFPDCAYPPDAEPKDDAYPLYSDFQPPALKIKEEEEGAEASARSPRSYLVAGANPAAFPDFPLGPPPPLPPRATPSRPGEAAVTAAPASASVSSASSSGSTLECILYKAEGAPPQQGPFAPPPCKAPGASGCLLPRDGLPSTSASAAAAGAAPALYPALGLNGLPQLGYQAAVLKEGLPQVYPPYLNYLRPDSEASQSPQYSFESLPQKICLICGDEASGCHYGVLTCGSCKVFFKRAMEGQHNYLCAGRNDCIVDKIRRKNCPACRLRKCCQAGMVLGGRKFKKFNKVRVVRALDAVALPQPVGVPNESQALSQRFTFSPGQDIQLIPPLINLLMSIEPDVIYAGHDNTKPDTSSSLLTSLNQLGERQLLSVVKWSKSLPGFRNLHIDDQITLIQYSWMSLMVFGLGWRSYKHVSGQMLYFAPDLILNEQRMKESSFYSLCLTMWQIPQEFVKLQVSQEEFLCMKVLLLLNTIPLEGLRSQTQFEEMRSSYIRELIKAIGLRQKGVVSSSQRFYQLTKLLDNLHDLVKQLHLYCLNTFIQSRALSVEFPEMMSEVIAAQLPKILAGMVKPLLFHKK
Sequence of Thyrotropin receptor (Homo sapiens) (P16473 whole entry, looked up): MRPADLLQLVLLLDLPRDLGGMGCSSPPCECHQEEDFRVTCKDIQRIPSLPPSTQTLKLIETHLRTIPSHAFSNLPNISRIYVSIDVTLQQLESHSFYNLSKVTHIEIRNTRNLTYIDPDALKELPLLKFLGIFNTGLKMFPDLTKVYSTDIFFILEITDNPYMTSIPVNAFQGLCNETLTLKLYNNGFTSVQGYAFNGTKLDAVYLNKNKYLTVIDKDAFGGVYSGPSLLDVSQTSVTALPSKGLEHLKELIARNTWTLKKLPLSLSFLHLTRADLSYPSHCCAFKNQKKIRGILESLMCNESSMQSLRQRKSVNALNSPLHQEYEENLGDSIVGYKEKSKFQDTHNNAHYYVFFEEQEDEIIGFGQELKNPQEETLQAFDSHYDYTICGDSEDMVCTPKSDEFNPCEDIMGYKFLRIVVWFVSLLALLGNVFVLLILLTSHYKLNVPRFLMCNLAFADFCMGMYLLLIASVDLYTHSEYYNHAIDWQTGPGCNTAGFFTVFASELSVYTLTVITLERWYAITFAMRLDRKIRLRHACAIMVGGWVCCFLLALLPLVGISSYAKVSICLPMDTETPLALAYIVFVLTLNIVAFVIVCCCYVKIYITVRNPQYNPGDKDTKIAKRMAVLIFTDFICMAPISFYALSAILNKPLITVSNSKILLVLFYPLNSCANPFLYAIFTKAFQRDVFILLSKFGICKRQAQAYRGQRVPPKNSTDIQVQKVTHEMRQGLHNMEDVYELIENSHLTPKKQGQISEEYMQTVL
Sequence of Estrogen receptor (Homo sapiens) (P03372 whole entry, looked up): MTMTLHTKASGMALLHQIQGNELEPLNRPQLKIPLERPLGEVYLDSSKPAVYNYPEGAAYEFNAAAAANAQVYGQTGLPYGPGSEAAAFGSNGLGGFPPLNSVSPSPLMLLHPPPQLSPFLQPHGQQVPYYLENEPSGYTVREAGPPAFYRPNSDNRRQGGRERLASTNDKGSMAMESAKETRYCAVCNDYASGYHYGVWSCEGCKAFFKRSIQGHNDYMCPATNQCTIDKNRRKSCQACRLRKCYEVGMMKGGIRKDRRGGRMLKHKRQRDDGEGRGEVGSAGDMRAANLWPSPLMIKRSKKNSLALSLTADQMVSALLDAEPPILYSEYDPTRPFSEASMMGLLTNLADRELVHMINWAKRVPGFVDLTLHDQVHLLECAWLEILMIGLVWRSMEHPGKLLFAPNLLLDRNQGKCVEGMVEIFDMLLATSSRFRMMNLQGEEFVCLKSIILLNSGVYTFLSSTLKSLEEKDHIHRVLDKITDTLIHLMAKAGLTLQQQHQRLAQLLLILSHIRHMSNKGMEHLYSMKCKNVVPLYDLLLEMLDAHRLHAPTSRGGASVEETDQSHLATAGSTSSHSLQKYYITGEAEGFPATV
Sequence of Nuclear receptor subfamily 1 group I member 2 (Homo sapiens) (O75469 whole entry, looked up): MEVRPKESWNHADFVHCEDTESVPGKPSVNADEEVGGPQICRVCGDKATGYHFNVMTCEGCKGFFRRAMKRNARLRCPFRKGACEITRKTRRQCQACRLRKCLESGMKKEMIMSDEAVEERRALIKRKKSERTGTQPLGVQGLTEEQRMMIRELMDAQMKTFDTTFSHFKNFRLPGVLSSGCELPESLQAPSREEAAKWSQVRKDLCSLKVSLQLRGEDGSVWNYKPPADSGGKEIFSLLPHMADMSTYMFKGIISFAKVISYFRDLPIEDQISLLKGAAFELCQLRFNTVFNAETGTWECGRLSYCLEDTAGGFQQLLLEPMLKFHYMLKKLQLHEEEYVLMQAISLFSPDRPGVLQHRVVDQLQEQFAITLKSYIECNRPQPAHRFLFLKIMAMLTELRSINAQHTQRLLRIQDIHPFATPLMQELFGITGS
Sequence of Thyrotropin-releasing hormone receptor (Homo sapiens) (P34981 whole entry, looked up): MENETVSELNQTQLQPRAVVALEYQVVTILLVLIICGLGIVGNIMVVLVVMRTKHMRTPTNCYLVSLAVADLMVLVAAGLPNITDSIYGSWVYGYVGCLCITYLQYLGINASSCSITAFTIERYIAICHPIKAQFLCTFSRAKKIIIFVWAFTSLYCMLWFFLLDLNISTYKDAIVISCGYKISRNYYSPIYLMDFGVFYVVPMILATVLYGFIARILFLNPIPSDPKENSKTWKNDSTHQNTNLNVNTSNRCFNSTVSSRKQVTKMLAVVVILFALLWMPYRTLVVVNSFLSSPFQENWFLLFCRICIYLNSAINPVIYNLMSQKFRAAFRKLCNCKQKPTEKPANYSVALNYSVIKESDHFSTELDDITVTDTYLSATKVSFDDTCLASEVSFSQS

With `c1ccc(-c2ccc(C(c3ccccc3)n3ccnc3)cc2)cc1` (configuration not stated), the Potency entry in [1], in assay [2], in [3], in [7], in [8] and in [10] was “inactive” each time. For the same compound, the Potency entry in assay [12] is “inactive”. Besides, the Potency was 5.96 µM (active) in assay [4]; 9.44 µM (active) in assay [5]; 16.8 µM (active) in assay [6]; 18.8 µM (active) in assay [11]; 23.7 µM (active) in assay [13]. The compound was classed as inactive in [9].

Take `COc1cc(/C=C/C(=O)CC(=O)/C=C/c2ccc(O)c(OC)c2)ccc1O`: the Potency result in [1], in [2], in assay [14] and in assay [12] was “inactive” each time. Also, the Potency in [3] is 61.5 µM (active); in [15], 30.8 µM (active); in [11], 43.5 µM (active); in assay [13], 24.5 µM (active).

`CCCOC(=O)c1ccc(O)cc1`: the Potency was 47.5 µM (active) in [1] and 48.6 µM (active) in assay [13]. Besides, the Potency entry in [2], in [7], in [8], in assay [14], in assay [15] and in assay [10] was “inactive” in each case. In addition, the Potency result in assay [11], in [12] and in assay [17] was “inactive” throughout. The result in assay [16] and in [9] was inactive.

Turning to `CSc1ccc(O)cc1C`, the Potency entry in assay [1], in assay [2], in assay [18], in [3], in assay [6] and in [7] was “inactive” each time. For the same compound, the Potency result in [8], in [10], in assay [12] and in assay [17] was “inactive” each time. In addition, the result in assay [16] and in assay [9] was inactive. Besides, in assay [5], the Potency was 61.1 µM (active).

On to `CN(C/C=C/c1ccccc1)Cc1cccc2ccccc12`, for which the Potency result in assay [1], in assay [2], in [5], in assay [6], in [7] and in assay [19] was “inactive” throughout. The Potency entry in [15], in assay [10], in assay [12], in [17] and in assay [13] was “inactive” throughout. Also, the outcome in assay [16] and in [9] was inactive.

Regarding `O=c1[nH]cccc1O`, the Potency entry in [1], in assay [3], in assay [7], in [8], in assay [15] and in assay [10] was “inactive” throughout. The Potency entry in assay [11], in assay [12] and in assay [17] was “inactive” in each case. Further, the outcome in assay [16] and in assay [9] was inactive.

Regarding `C=CCc1cc(S(=O)(=O)c2ccc(O)c(CC=C)c2)ccc1O`, the Potency entry in [1], in assay [2], in [18], in assay [3], in [7] and in [8] was “inactive” throughout. Also, the Potency entry in assay [10] and in [12] was “inactive” in each case. The call in assay [16] and in [9] was inactive. Moreover, in [4], the Potency was 27.3 µM (active).

On to `C=C1C(CCl)(CCl)C2(Cl)C(Cl)C(Cl)C1(Cl)C2(Cl)Cl` (configuration not stated), for which the Potency result in [2], in assay [18] and in assay [7] was “inactive” each time. Moreover, the Potency in assay [5] is 67.8 µM (active); in assay [8], 54.3 µM (active); in assay [11] it was 53.8 µM (active); in [12], 48 µM (active). The call in [9] was inactive.

With `S=C1NC=NC2N=CNC12` (configuration not stated), the Potency result in assay [2], in assay [18], in assay [3], in [19], in assay [15] and in assay [10] was “inactive” in each case. Besides, the Potency entry in [12] and in assay [17] was “inactive” throughout. For the same compound, the call in assay [16] and in [9] was inactive. Also, the Potency in [7] was 3.47 µM (active); in assay [13], 21.7 µM (active).

In the case of `O=C(O)C[C@H](O)C[C@H](O)/C=C/c1c(C2CC2)nc2ccccc2c1-c1ccc(F)cc1`, the activation was -0.342% [at 19 µM] in [1]; -0.575% [at 19 µM] in assay [16]; -0.423% [at 15.8 µM] in assay [9]; -0.474% [at 11.8 µM] in assay [19]; 12.4% [at 19 µM] in assay [13]. Also, the cAMP activity change in [2] is -3.96% [at 18.9 µM, hits give high values]. Also, the activity change, negative = inhibition in [18] is 1.31% [at 19 µM]. For the same compound, the activity change, negative = cytotoxicity in [3] is 8.43% [at 19 µM]; in assay [8], 3.76% [at 15.8 µM]; in assay [15] it was -7.27% [at 19 µM]. Moreover, the Potency in assay [6] is 0.651 µM (active); in [10], 10.3 µM (active); in assay [12] it was 5.8 µM (active). The viability change, negative = cytotoxic in assay [7] is 0.256% [at 15.8 µM]. In addition, the activity, negative = inhibition in assay [14] is 1.91% [at 10.5 µM].
